# Screening results deposited in PubChem by National Center for Advancing Translational Sciences (NCATS).
# Sampled rows, rich in hits. Any-hit rate of the full collection: about 9.3%.
# ELG1 repair inh – blocks ELG1-dependent DNA repair in HEK293T cells; hit rate 2.3% among 330,000; Potency, µM (doses to about 46.1 µM), without a hit: at the top dose activity change, negative = inhibition, hits mostly inhibitors; HEK293T ELG1-luciferase reporter, luminescence, 16 h; DNA damage induced by 5-fluorouridine; also: % is scaled to controls: 0 for no effect and ±100 for the full control effect; nearly all actives have a fitted effect of over 55% in size
#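 Quantitative HTS, concentration-response format. 2,000 cells/well co-treated with 5-fluorouridine and compound, 16 hr in 5% CO2 at 37 °C; ONE-Glo luminescence read after 30 min.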
# FLuc counter – firefly luciferase modulation, counter-screen for miR-21 project. P08659. purified FLuc, Km substrates, luminescence inhibition. Potency, µM (highest dose often 57.5 µM), for the others: top-dose activity change, negative = inhibition, actives largely listed as inhibitors. hit rate 6.9% among 360,000;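 also: plate controls were vehicle for no effect and reference inhibitor for full effect; nearly all actives have a fitted effect of over 55% in size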
# Target sequence (P08659 whole entry, looked up): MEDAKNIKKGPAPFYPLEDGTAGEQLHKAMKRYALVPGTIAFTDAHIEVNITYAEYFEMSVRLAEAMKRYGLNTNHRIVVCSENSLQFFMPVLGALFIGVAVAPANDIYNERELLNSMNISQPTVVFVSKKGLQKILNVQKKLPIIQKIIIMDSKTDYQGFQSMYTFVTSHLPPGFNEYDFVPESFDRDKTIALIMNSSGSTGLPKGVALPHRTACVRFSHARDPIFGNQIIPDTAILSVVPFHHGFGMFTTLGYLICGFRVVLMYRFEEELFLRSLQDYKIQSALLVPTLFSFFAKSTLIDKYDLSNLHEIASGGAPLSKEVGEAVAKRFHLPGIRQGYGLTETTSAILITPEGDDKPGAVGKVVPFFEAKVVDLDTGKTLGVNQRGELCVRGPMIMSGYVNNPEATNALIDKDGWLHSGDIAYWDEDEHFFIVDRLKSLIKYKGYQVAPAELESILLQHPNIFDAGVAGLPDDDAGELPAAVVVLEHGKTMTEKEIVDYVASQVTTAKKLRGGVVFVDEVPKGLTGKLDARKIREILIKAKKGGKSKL
#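 Purified P. pyralis luciferase, 10 nM final, with Km-level 10 uM D-luciferin and 10 uM ATP in 50 mM Tris acetate pH 7.5, 10 mM Mg acetate, 0.01% Tween-20, 0.05% BSA; 6-point qHTS titration about 60 µM downward; luminescence read.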
# NPC1 prom act – NPC1 promoter activation. Huh7 NPC1 promoter luciferase reporter, 24 h. Potency, µM (series often up to 9.22 µM), without a hit: at the top dose activation, usual class: activators. hit rate 2.4% among 320,000; also: % of control where 0% means no effect; nearly all actives have a fitted effect of over 60% in size
#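 Compounds in DMSO were transferred onto Huh7 NPC1-luciferase reporter cells pre-incubated 2 h; after 24 h at 37 °C, Amplite reagent was dispensed and luminescence recorded 10 min later.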
# ELG1 genotox – inducers of genotoxicity in HEK293T ELG1-luciferase cells. Potency, µM (top dose mostly 46 µM), inactives show at the top dose activity change, positive = activation, usual class: activators. AID 504466. hit rate 1.3% among 330,000. HEK293T ELG1-luciferase reporter, luminescence, 16 h; also: % of control where 0% means no effect; nearly all actives have a fitted effect of over 60% in size
#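 Luminescence read-out: rising ELG1-luciferase signal, reflecting elevated ELG1 protein under genetic stress, flags genotoxic compounds. Cells were treated for 16 hr at 37 °C before ONE-Glo detection.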
# Rab9 promoter act – activates the Rab9 promoter | Huh7 Rab9 promoter-luciferase reporter, luminescence, 24 h | hit rate 2.8% among 320,000 | Potency, µM (titrated, usually from 9.22 µM), for the others: at the top dose activation, negative = inhibition, actives largely listed as activators | AID 485297; also: % of control where 0% means no effect; nearly all actives have a fitted effect of over 60% in size
#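 Huh7 cells stably carrying a Rab9 promoter-luciferase reporter, 1500 cells per well in OP-MEM I with 10% FBS, treated with compound 24 hours at 37C. Luciferase activity read by luminescence after 10 minutes with Amplite reagent.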
# SMN2 splice up – increases expression of the SMN2 splice variant; hit rate 2.8% among 210,000; Potency, µM (highest dose often 46.1 µM), inactives show top-dose activity change, positive = activation, actives largely listed as activators; HEK293 SMN2-luciferase splicing reporter, luminescence, 30-36 h; also: % of control where 0% means no effect; nearly all actives have a fitted effect of over 55% in size
#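 HEK293 cells carry an SMN2 minigene-luciferase reporter in which exon 7 inclusion puts luciferase in frame. Cells were seeded at 2000 cells/well, attached for 10-12 hours, then exposed to compounds for 30-36 hours at 37C before ONE-Glo luminescence.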
# Numbers without * were called inactive; ? = inconclusive; . = not tested or not shown; [ ] = dose if it differs, or a comment. Calls follow the shape of the dose curve; as a rule, active = well fitted curve in the direction sought with a large enough effect; inconclusive = small, poorly fitted or top-dose-only effect, or another doubt; inactive = no such curve, though single readings can be large; an effect the other way counts as inactive or inconclusive. Potency is read from the fitted curve at half-maximal effect.
SMILES,ELG1 repair inh,FLuc counter,NPC1 prom act,ELG1 genotox,Rab9 promoter act,SMN2 splice up
CC1Cc2ccccc2N1CC(=O)Nc1ccc(Cl)c(S(=O)(=O)N(C)C)c1 (stereo unspecified),23µM*,2%,-2%,-13%,1%,-36%
CCOc1ccc2nc(NC(=O)CSc3nc(SC)ns3)sc2c1,?,24µM*,22%,18%,?,?
CCCCC(=O)NC(c1ccccc1)c1ccc2cccnc2c1O (stereo unspecified),?,-1%,-44%,6%,-48%,.
COC(=O)c1sc(NC(=O)c2ccncc2)nc1C,11%,24µM*,-2%,4%,12%,.
CC(C)(C)NC(=O)c1cccc(NC(=O)CSc2ccc(Cl)cc2)c1,?,11µM*,1%,-4%,-6%,-18%
CCN(CC)c1ccc(/C=N/NC(=O)CNC(=O)/C=C/c2ccco2)cc1,?,24µM*,-1%,2%,-1%,.
C=C(C)C(=O)Nc1nnc(-c2cccs2)s1,13%,17µM*,0%,9%,-2%,-3%
CN1CCN(C(CC(=O)Nc2cccc(O)c2)C(=O)O)CC1 (stereo unspecified),15%,1%,-4%,3%,0%,.
COc1ccc(C(=O)/C=C/C(=O)N(Cc2ccccc2OC)C(C(=O)NC2CCCCC2)c2ccncc2)c(O)c1 (stereo unspecified),21µM*,-1%,-3%,-13%,-1%,-13%
O=C(NCCc1cccs1)c1ccc(Cn2c(SCc3cccc(F)c3)nc3cccnc32)cc1,.,-1%,.,.,.,3%
C=CCc1cccc2cc(C(=O)Nc3cccc(Cl)c3)c(=O)oc12,.,2%,.,.,.,8%
CCOC(=O)c1c(N)sc(-c2ccccc2)c1C,?,17µM*,-2%,?,2%,14%
COc1nc(-c2cccs2)cc(-c2ccc(C)cc2)c1C#N,-2%,-2%,-24%,-1%,-10%,-21%
Nn1c(SCc2cccc(C(F)(F)F)c2)nnc1-c1ccco1,0%,1%,4%,-6%,-1%,-3%
COC(=O)C1=C(CN2CCSCC2)NC(=O)NC1c1cc(C)ccc1C (stereo unspecified),0%,-1%,-1%,-11%,-15%,9%
O=C(OCCN1CCCC1=O)c1cc(F)c(F)c(F)c1F,1%,0%,-5%,1%,-3%,16%
O=C(Nc1ccc(Cl)c(Cl)c1)Nc1ccc(N2CCCC2)c(S(=O)(=O)Nc2ccccc2Cl)c1,?,1%,-20%,0%,-34%,-46%
O=C(CCc1ccccc1)NC(=S)Nc1cccc(C(=O)O)c1,?,4.8µM*,1.4µM*,?,3.2µM*,.
CC1(C)CC(NC(=O)CSc2ccccc2)CC(C)(C)N1,4%,0%,0%,-2%,-1%,2%
CCCCc1ccc(NC(=O)Nc2cccnc2)cc1,?,6µM*,?,?,?,.
O=C(c1cn(-c2ccccc2)nc1-c1ccc(Cl)s1)N1CCOCC1,-4%,17µM*,-2%,2%,-8%,13%
S=c1[nH]nc(COc2ccc(Cl)cc2)o1,1%,?,6%,0%,1%,-20%
Cc1ccc(NC(=S)N2CCSC2c2cccs2)cc1 (stereo unspecified),18%,15µM*,3%,11%,0%,-11%
N#Cc1ccccc1CSc1nnc(-c2ccc(Br)cc2)o1,.,1.2µM*,.,.,.,?
COCCn1cnc2c1c(=O)n(CC(=O)OCC(=O)NCCCc1ccccc1)c(=O)n2Cc1ccccc1,3%,4%,-1%,-1%,-2%,.
SMILES,ELG1 repair inh,FLuc counter,NPC1 prom act,ELG1 genotox,Rab9 promoter act,SMN2 splice up
COCCCn1c(=S)[nH]c2sc3c(c2c1=O)CCCC3,0%,19µM*,-3%,-8%,-4%,.
CCN1CCN(CCCNC(=O)C(NC(=O)C2CCC(C)CC2)C(C)C)CC1 (stereo unspecified),9%,2%,2%,3%,3%,3%
CCOC(=O)C1CCCN(C(=O)c2ccc3nc(-c4ccccc4)c(-c4ccccc4)nc3c2)C1 (stereo unspecified),-15%,3%,19%,-10%,8%,.
O=C(c1cnn(-c2cccc(F)c2)c1)c1ccccc1O,?,3.8µM*,?,?,0%[1.84 µM],.
Fc1ccc(-c2nnc(-c3ccc(Cl)cc3)o2)cc1,?,2.7µM*,2µM*,6.5µM*,0.79µM*,?
Cc1ccccc1Nc1nc(-c2cccc(Cl)c2)c2c(n1)-c1ccccc1OC2,.,-3%,.,.,.,.
CN([C@@H](Cc1ccc(OS(=O)(=O)c2cccc3cnccc23)cc1)C(=O)N1CCN(c2ccccc2)CC1)S(=O)(=O)c1cccc2cnccc12,9.2µM*,3%,-5%,-9%,-4%,-30%
CC(=O)/C(N=Nc1ccc2c(c1)OCCO2)=C(\C)O,?,9.5µM*,12%,?,5%,-88%
Cc1c(C)c2cc(Cl)c(O)c(CN3CCN(C)CC3)c2oc1=O,2%,8%,0%,-6%,-9%,-8%
CC1CCCCC1NC(=O)COC(=O)c1cc(=O)[nH]c2ccccc12 (stereo unspecified),-21%,.,.,0%,.,.
COc1ccc(CCC(=O)Nc2nc3ccccc3[nH]2)cc1,?,?,3.5µM*,?,2.2µM*,-1%
CCCN(/C=N/c1sc2c(c1C#N)CCCCC2)CCC,?,19µM*,26%,1%,15%,7%
Cc1cc(OCC(F)(F)C(F)(F)C(F)(F)C(F)F)nc(N)n1,?,17µM*,-5%,5%,-5%,5%
